This is an account of results in PubChem BioAssay AID588335 (The Scripps Research Institute Molecular Screening Center, 2011).

The campaign covered roughly 360,000 compounds. About 4,500 (1.2%) were called active. Cut-off read from the data, not from the text of the source: active = inhibition above about 30%; inactive = the rest. The full list was thinned out, with actives kept by preference.

As a reminder, the inhibition is the relative decrease from the control value, in per cent.

The experiment in a line: inhibition of GDH and TPI enzymes – biochemical, absorbance, full deck, artefact control for M. tuberculosis FBA inhibitor project, primary screen (AID 588335).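 Note: 0% = DMSO wells and 100% = wells lacking the enzyme.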 The following applies: GDH-TPI coupled enzyme counterscreen, NADH absorbance; at 4.8 µM; active compounds read high. Background: Counterscreens check selectivity or assay interference.
On to `CN1CCN(C(=O)c2ccc(-c3ccc(Br)cc3)o2)CC1`, for which the inhibition was 3.5% (inactive).

In the case of `CCCCN1C(=O)c2ccc(C(=O)Nc3ccc(S(=O)(=O)N(C)C)cc3)cc2C1=O`, the inhibition was 2.95% (inactive). Turning to `COc1cc(C(F)(F)F)nc2c(Br)c(C(C)(C)C)nn12`, the inhibition is 11.5% (inactive). As for `CC1CCN(C(=O)COC(=O)c2cc(=O)[nH]c3ccccc23)CC1`, the inhibition is 13.7% (inactive).

`Cc1ccc(NC(=O)c2nc[nH]c2C(=O)N2CCCCC2)c(C(=O)c2ccccc2)c1`: the inhibition was 16.6% (inactive).

Regarding `Cc1cccc(C)c1NC(=O)CNC(=O)c1ccc(N2CCOCC2)c([N+](=O)[O-])c1`, the inhibition is 1.79% (inactive).

Take `O=c1[nH]c(/C=C\c2cccc(C(F)(F)F)c2)nc(O)c1[N+](=O)[O-]`: the inhibition was 16.2% (inactive).

With `O=C(CNC(=O)OCc1ccccc1)Oc1cc2oc(=O)cc(-c3ccccc3)c2cc1Cl`, the inhibition was 31.2% (active).

As for `CCOC(=O)c1sc(NC(=O)CSc2n[nH]c(CC)n2)nc1C`, the inhibition was -0.63% (inactive). For `Cc1[nH]c(=O)c(C(=O)/C=C/c2ccccc2)c2c1CCCC2` the value was 12.9% (inactive). For `CN1CCN(C(=O)/C(=C\c2ccc3c(c2)OCO3)NC(=O)c2cccs2)CC1` the value was 13.8% (inactive); for `COC(=O)Cn1c(O)c(N=NC(=O)OC)c2ccccc21`, 31.6% (active); for `Cc1csc(CN(C)C(=O)CC2C(=O)NCCN2CC(C)(C)C)n1` (stereo not given), -0.64% (inactive). For the compound `O=C(Nc1ccc(C(=O)O)cc1)/C(=C\c1ccccc1)NC(=O)c1ccc(Br)cc1`, the inhibition is -8.77% (inactive). Then `CSc1ccccc1NC(=O)c1cc(Cl)sc1Cl`, with -10.3% (inactive); and `O=C(O)CCn1c(SCc2cc(=O)n3ccccc3n2)nc2ccsc2c1=O`, with 7.77% (inactive). Then `CC1C(=O)N2CCCc3cc(S(=O)(=O)NCc4ccc(F)cc4)cc1c32` (stereo not given), with 6.01% (inactive). Then `COc1ccc(Br)cc1CN(C)CC(=O)Nc1cc(Cl)cc(Cl)c1`, with -4.49% (inactive); and `COc1ccc2ccccc2c1CNCc1ccccn1`, with -14.6% (inactive); and `CC(C)C(=O)N1CC(=O)Nc2ccc(F)cc2C1c1ccc(F)cc1` (stereo not given), with 2.76% (inactive).

With `CC(C)c1ccccc1OCC(O)CN(CC(O)COc1cccc2ccccc12)C(C)C` (stereo not given), the inhibition was 6.49% (inactive).

As to `CN(C(=O)CCNC(=O)Cn1ccc2ccccc2c1=O)c1ccc(Br)cc1`, the inhibition is 1.56% (inactive). Take `O=C1c2cccc3cccc(c23)C(=O)N1c1cccc(O)c1`: the inhibition was 24.8% (inactive). On to `CCN(CC)CCn1c(N)c(S(=O)(=O)c2ccccc2)c2nc3ccccc3nc21`, for which the inhibition is 31% (active). Then `O=c1oc2c(CN3CCCCC3)c(O)ccc2c2c1CCCCC2`, with 30.6% (active). Then `O=C(COc1cc(Cl)c(Cl)cc1Cl)NCCc1ccccn1`, with 3.15% (inactive); and `COc1ccc(N)cc1NC(=O)CN1CCOCC1`, with -1.77% (inactive). For `Cn1c(SCC(=O)N2CCOCC2)nnc1-c1ccc(NC(=O)c2ccccc2F)cc1`, the inhibition was 0% (inactive). For `CCCCn1c(N)c(N(CCOC)C(=O)c2sc3ccccc3c2Cl)c(=O)[nH]c1=O` the value was 0% (inactive); for `O=c1c2ccccc2nc2n1C(CSCc1ccccc1)CS2` (stereo not given), 2.03% (inactive); for `O=C1/C(=C/c2ccc3c(c2)OCO3)Oc2cc(OCC(=O)N3CC(O)C[C@H]3C(=O)O)ccc21` (stereo not given in full), 28.4% (inactive).

Turning to `CC1(C)CC(N2CCN(C(c3ccccc3)c3ccccc3)CC2)=CC(=[N+]2CCCCC2)C1`, the inhibition was 42% (active). For `Cc1csc(=O)n1CC(=O)Nc1ccc(S(C)(=O)=O)cc1` the value was -3.52% (inactive).

As for `COc1ccc(C(N)c2csc(NC(=O)Nc3cccc(C(F)(F)F)c3)n2)cc1` (stereo not given), the inhibition is -1.33% (inactive). Then `Cc1noc(C)c1COc1ccc2ccc(=O)oc2c1`, with 6.47% (inactive); and `O=C(NCCN1C(=O)S/C(=C\c2cccnc2)C1=O)c1cccc(OC(F)F)c1`, with 8.86% (inactive); and `COc1ccc(N2CCN(CCNC(=O)Nc3cc(Cl)ccc3Cl)CC2)cc1`, with 5% (inactive). Then `COc1ccccc1C(=O)NC(=S)Nc1ccc(N2CCOCC2)cc1`, with 19.6% (inactive). Then `COCCNC(=S)N/N=C/c1c(C)[nH]c2ccccc12`, with 31% (active).

As to `Cc1cccc(NS(=O)(=O)c2ccc(-c3cnc(C4CC4)o3)cc2)c1`, the inhibition was -5.68% (inactive). As to `COc1ccc(S(=O)(=O)N(C)CC(=O)Nc2ccc3c(c2)OCCO3)cc1OC`, the inhibition is 5.05% (inactive). Then `C=CCNC(=S)/N=c1/ccccn1Cc1ccccc1`, with 33.6% (active); and `Nc1nc(NCCCN2CCOCC2)nc(Nc2ccccc2)c1[N+](=O)[O-]`, with 28.5% (inactive). Then `CCN(CC)C(=O)CSc1nc2ccccc2n1CC(=O)N1CCN(c2ccccc2OC)CC1`, with -6.21% (inactive); and `Cn1c(=O)[nH]c(=O)c2c1nc(NCCCn1ccnc1)n2Cc1cccc(Br)c1`, with 33.2% (active). Then `COc1ccc(C2CC(=O)Oc3ccc(C(C)(C)C)cc32)cc1` (stereo not given), with 10.2% (inactive). `C/C(=C\C(=O)c1ccccc1)Nc1cccc(O)c1`: the inhibition is 8.48% (inactive). For `COC(=O)Cc1cnc(NC(=O)CSc2nc(C(C)C)cc(=O)[nH]2)s1` the value was -1.15% (inactive); for `C=CCn1c(Cn2nnc3ccccc32)nnc1SCC(=O)N/N=C/c1cc(Br)cc(OC)c1O`, 33.8% (active). As for `CCOc1ccc(/C=C(/NC(=O)c2ccccc2)C(=O)NCCC(=O)O)cc1`, the inhibition was 0.32% (inactive).

Turning to `COc1ccc(/C=C2\SC(=N)N(c3ccc(F)cc3)C2=O)cc1`, the inhibition is 4.31% (inactive). For `NC(=O)CC(NC(=O)Cc1ccc(Br)cc1)c1ccc(NC2CC3CCC2C3)c([N+](=O)[O-])c1` (stereo not given) the value was -1.99% (inactive); for `COc1ccc(NC(=O)NCCN2CCN(c3ccc(C)cc3)CC2)c(Cl)c1`, 32.2% (active); for `CC1(C)CC(=O)C2=C(C1)NCN(CCCN1CCOCC1)C2`, 6.39% (inactive).

For `Oc1ccc(/C=N/N(Cc2ccccc2)c2ccccc2)cc1`, the inhibition was 11.2% (inactive).

On to `Cc1ccc(-c2cc(C(=O)N/N=C/C=C/c3ccco3)c3ccccc3n2)cc1C`, for which the inhibition was 52.1% (active). For `COc1ccc(C(=O)Oc2ccc(-c3nnco3)cc2)cc1S(=O)(=O)N1CCOCC1` the value was 7.83% (inactive). Then `CC(CO)(CO)NC(=O)c1ccc(=O)[nH]n1`, with 8.64% (inactive); and `CCSc1nnc(SCC(=O)NNC(=O)c2ccccc2F)s1`, with -1.01% (inactive); and `c1ccc(-c2csc(N3CCc4ccccc4C3)n2)cc1`, with 2.71% (inactive). Then `NS(=O)(=O)c1ccc(NC(=O)COC(=O)CCc2c[nH]c3ccccc23)cc1`, with 4.09% (inactive); and `O=C(NCc1ccc2c(c1)OCO2)c1cc2c(s1)CS(=O)(=O)C2`, with 3.7% (inactive).

`COc1cccc(-c2nc3ccc(N4CCN(C)CC4)cc3[nH]2)c1`: the inhibition is 31.7% (active). Then `Cc1cc(/C=N/n2cnnc2)c(C)n1-c1ccc2ncccc2c1`, with 15% (inactive). As for `Cc1ccc(-c2cc(C(=O)NN)n[nH]2)o1`, the inhibition is -4.43% (inactive).

For `O=C(NC1CC1)C1=C[C@H](c2coc3ccccc3c2=O)C[C@H](OCCCCO)O1`, the inhibition is 1.68% (inactive). For `O=C(c1cccs1)C1C(c2ccc(Br)cc2)NC(=S)NC1(O)C(F)(F)F` (stereo not given) the value was 12.2% (inactive); for `CC(C)Cn1cc(-c2cncc3nccn23)cn1`, 4% (inactive). Then `CC(=CCOc1ccc2ccc(=O)oc2c1)C1=CC(=O)C(C)(C)O1`, with 32.7% (active). Turning to `CCNC(=S)NNC(=O)c1ccc2ncccc2c1`, the inhibition was 7.57% (inactive). As for `COc1ccc(Cn2cc(CN3CCS(=O)(=O)N(Cc4ccc(-c5cccc(Cl)c5)cc4)C(C)C3=O)nn2)cc1` (stereo not given), the inhibition was 12.3% (inactive).

For `O=C1CCCC2=C1C(c1cccs1)n1nc(SCc3ccccc3)nc1N2` (stereo not given), the inhibition was 19.9% (inactive). Take `O=C(N/C(=C\c1ccc(O)cc1)C(=O)N1CCCCC1)c1ccccc1`: the inhibition was 9.79% (inactive).

As to `CC1(c2ccccc2)NC(=O)N(CC(=O)N2CC(=O)Nc3ccccc32)C1=O` (stereo not given), the inhibition is -7.8% (inactive). For `CCOC(=O)c1cc2cc3ccccc3cc2oc1=O` the value was 38.1% (active); for `Cc1ccc(NN=Nc2nc3c([nH]2)c(=O)n(C)c(=O)n3C)cc1`, 2.21% (inactive). For `CCn1c(O)c(N=NC(=O)c2cccc(S(=O)(=O)N3CCCCC3)c2)c2ccccc21` the value was 4.32% (inactive); for `CCCCNC(=O)CSc1nc2n[nH]c(C)c2c(=N)n1-c1cccc(Cl)c1C`, 33.5% (active).

For `O=C1N/C(=N\N=C\c2ccco2)SC1Cc1ccc(F)cc1` (stereo not given), the inhibition was 34.3% (active). Then `COc1ccc(C=C2CCC3C(CCCC34OCCO4)C2=O)cc1` (stereo not given), with 25.5% (inactive).

Take `O=C(NCc1ccccc1Cl)C1CCC(CNc2c(N3CCCCC3)c(=O)c2=O)CC1` (stereo not given): the inhibition was 4.69% (inactive). For `CCOC(=O)c1ccc(COC(=O)c2cc(=O)[nH]c3ccccc23)o1` the value was 7.46% (inactive); for `S=C(NCC1CCCO1)N1CCN(c2ccc(Cl)c(Cl)c2)CC1` (stereo not given), -2.84% (inactive); for `O=C1NC(=O)C(CCc2ccccc2)(c2ccccc2)N1` (stereo not given), 2.63% (inactive). Turning to `CCc1nn(CCCC(=O)Nc2ccc(C)cc2C)c(=O)c2cc3occc3n12`, the inhibition was 5.68% (inactive). For `CCN(CC(=O)NC(C)C)C(=O)c1cc(S(=O)(=O)N2CCCCC2)ccc1N1CCCCC1` the value was 2.16% (inactive); for `COc1ccc(-c2ccc(C(=O)NCCN3CCOCC3)c3occc23)c(C)c1`, -2.68% (inactive); for `CCOC(=O)C1(CCOc2ccccc2)CCN(C(=O)c2cncs2)CC1`, 3.14% (inactive). For `COC(=O)N/N=C/c1c[n+]([O-])c2ccccc2[n+]1[O-]` the value was 32.6% (active). Then `CCc1nnc(NS(=O)(=O)c2ccc(NC(=O)c3cccc(OC(F)(F)C(F)F)c3)cc2)s1`, with -13% (inactive).
